# According to article PMC10812921, “Transcriptional Coactivator BOB1 (OBF1, OCA-B) Modulates the Specificity of DNA Recognition by the POU-Domain Factors OCT1 and OCT2 in a Monomeric Configuration”:
# Legend:
# [1] = target: POU1 (OCT1 POU domain) (human, UniProt P14859 260-458); test: EMSA-SELEX-seq; no BOB1; 20 mM Tris-HCl pH 7.6, 140 mM NaCl, 10% glycerol, 0.5 mM EDTA, 0.05% Triton X-100, 0.1 mg/mL BSA, 0.1 mg/mL poly(dI-dC), 5 mM DTT, room temperature, 20 min; high values mean tight binding; settings: protein: recombinant; dsDNA, one strand shown
# Chain of POU1 (OCT1 POU domain) (P14859 260-458): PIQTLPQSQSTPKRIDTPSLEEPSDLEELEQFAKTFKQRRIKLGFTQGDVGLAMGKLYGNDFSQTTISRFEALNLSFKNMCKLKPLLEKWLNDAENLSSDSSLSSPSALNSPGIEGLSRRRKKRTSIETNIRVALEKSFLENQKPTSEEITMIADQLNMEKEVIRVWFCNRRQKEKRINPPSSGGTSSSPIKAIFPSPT
# In short: (§1)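 Binding preference is the percentage of sequenced 8-mers matching a motif pattern. Tagged POU-domain proteins expressed in E. coli BL21 were purified under denaturing conditions and renatured. For binding, 30 ng protein met 300 ng of a PCR-amplified double-stranded random 35-nt library, with or without 28 ng coactivator protein, in 20 μL Tris–HCl pH 7.6 binding buffer for 20 min at RT. Complex bands were cut from native 6% PAGE, eluted and PCR-amplified over four rounds, then Illumina-sequenced.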
# [2] = target: T1, POU2 (OCT2 POU domain) (human, UniProt P09086 175-386); test: as above; settings: protein: recombinant; dsDNA, one strand shown
# T1 sequence: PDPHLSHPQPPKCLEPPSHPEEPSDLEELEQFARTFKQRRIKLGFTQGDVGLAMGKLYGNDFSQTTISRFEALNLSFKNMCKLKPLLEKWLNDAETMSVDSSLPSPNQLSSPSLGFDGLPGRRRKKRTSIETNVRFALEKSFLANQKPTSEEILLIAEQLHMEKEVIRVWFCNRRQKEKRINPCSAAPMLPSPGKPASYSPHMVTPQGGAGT
# In short: as §1
# [3] = target: POU1 (OCT1 POU domain);BOB1 (OBF1, OCA-B) (human;human, UniProt P14859;Q16633 260-458;1-256, |); test: EMSA-SELEX-seq; with BOB1 (ternary complex band); 20 mM Tris-HCl pH 7.6, 140 mM NaCl, 10% glycerol, 0.5 mM EDTA, 0.05% Triton X-100, 0.1 mg/mL BSA, 0.1 mg/mL poly(dI-dC), 5 mM DTT, room temperature, 20 min; high values mean tight binding; settings: protein: recombinant;recombinant; copies: 1;1; dsDNA, one strand shown
# In short: as §1
# [4] = target: T2, POU2 (OCT2 POU domain);BOB1 (OBF1, OCA-B) (human;human, UniProt P09086;Q16633 175-386;1-256, |); test: as above; settings: protein: recombinant;recombinant; copies: 1;1; dsDNA, one strand shown
# T2 sequence 1: T1 sequence
# T2 sequence 2: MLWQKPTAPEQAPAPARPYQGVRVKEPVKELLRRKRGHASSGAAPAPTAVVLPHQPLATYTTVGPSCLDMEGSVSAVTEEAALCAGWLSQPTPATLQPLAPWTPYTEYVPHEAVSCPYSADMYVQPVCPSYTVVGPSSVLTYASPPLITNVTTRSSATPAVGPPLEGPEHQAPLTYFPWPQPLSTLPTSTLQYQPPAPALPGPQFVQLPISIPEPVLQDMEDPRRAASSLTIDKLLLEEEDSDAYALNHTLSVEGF
# In short: as §1
Sequence,binding signal [1],binding signal [2],binding signal [3],binding signal [4]
ACGTGAAG,0.0259 % of ANNNNAAN 8-mers,0.0282 % of ANNNNAAN 8-mers,0.0258 % of ANNNNAAN 8-mers,0.0305 % of ANNNNAAN 8-mers
AATTTAAA,0.913 % of ANNNNAAN 8-mers,0.793 % of ANNNNAAN 8-mers,0.303 % of ANNNNAAN 8-mers,0.312 % of ANNNNAAN 8-mers
AATTCAAA,0.373 % of ANNNNAAN 8-mers,0.292 % of ANNNNAAN 8-mers,0.438 % of ANNNNAAN 8-mers,0.4 % of ANNNNAAN 8-mers
ACTGCAAT,0.0301 % of ANNNNAAN 8-mers,0.0213 % of ANNNNAAN 8-mers,0.0367 % of ANNNNAAN 8-mers,0.0248 % of ANNNNAAN 8-mers
AGGATAAC,0.0263 % of ANNNNAAN 8-mers,0.0437 % of ANNNNAAN 8-mers,0.0293 % of ANNNNAAN 8-mers,0.0355 % of ANNNNAAN 8-mers
AAAACAAA,0.158 % of ANNNNAAN 8-mers,0.119 % of ANNNNAAN 8-mers,0.262 % of ANNNNAAN 8-mers,0.125 % of ANNNNAAN 8-mers
AACTAAAT,0.0778 % of ANNNNAAN 8-mers,0.0811 % of ANNNNAAN 8-mers,0.0667 % of ANNNNAAN 8-mers,0.0594 % of ANNNNAAN 8-mers
AGCAGAAG,0.0233 % of ANNNNAAN 8-mers,0.0207 % of ANNNNAAN 8-mers,0.0308 % of ANNNNAAN 8-mers,0.0264 % of ANNNNAAN 8-mers
ATGGCAAG,0.0355 % of ANNNNAAN 8-mers,0.0414 % of ANNNNAAN 8-mers,0.0351 % of ANNNNAAN 8-mers,0.0371 % of ANNNNAAN 8-mers
AGAGCAAA,0.0374 % of ANNNNAAN 8-mers,0.0293 % of ANNNNAAN 8-mers,0.0433 % of ANNNNAAN 8-mers,0.0413 % of ANNNNAAN 8-mers
ACGCTAAG,0.0202 % of ANNNNAAN 8-mers,0.0167 % of ANNNNAAN 8-mers,0.0242 % of ANNNNAAN 8-mers,0.0231 % of ANNNNAAN 8-mers
ACTAGAAT,0.0473 % of ANNNNAAN 8-mers,0.061 % of ANNNNAAN 8-mers,0.0589 % of ANNNNAAN 8-mers,0.0438 % of ANNNNAAN 8-mers
AAGTGAAT,0.105 % of ANNNNAAN 8-mers,0.123 % of ANNNNAAN 8-mers,0.0796 % of ANNNNAAN 8-mers,0.0669 % of ANNNNAAN 8-mers
ATGGGAAT,0.117 % of ANNNNAAN 8-mers,0.128 % of ANNNNAAN 8-mers,0.0995 % of ANNNNAAN 8-mers,0.116 % of ANNNNAAN 8-mers
AAGCTAAG,0.0248 % of ANNNNAAN 8-mers,0.0322 % of ANNNNAAN 8-mers,0.0187 % of ANNNNAAN 8-mers,0.0272 % of ANNNNAAN 8-mers
AGGGAAAT,0.549 % of ANNNNAAN 8-mers,0.365 % of ANNNNAAN 8-mers,0.963 % of ANNNNAAN 8-mers,0.713 % of ANNNNAAN 8-mers
ACATCAAT,0.0435 % of ANNNNAAN 8-mers,0.057 % of ANNNNAAN 8-mers,0.0367 % of ANNNNAAN 8-mers,0.0338 % of ANNNNAAN 8-mers

Sequence,binding signal [1],binding signal [2],binding signal [3],binding signal [4]
ATGGTAAT,1.27 % of ANNNNAAN 8-mers,1.28 % of ANNNNAAN 8-mers,0.202 % of ANNNNAAN 8-mers,0.219 % of ANNNNAAN 8-mers
AACCGAAG,0.0172 % of ANNNNAAN 8-mers,0.0201 % of ANNNNAAN 8-mers,0.0168 % of ANNNNAAN 8-mers,0.014 % of ANNNNAAN 8-mers
ATTGTAAA,0.116 % of ANNNNAAN 8-mers,0.106 % of ANNNNAAN 8-mers,0.144 % of ANNNNAAN 8-mers,0.0925 % of ANNNNAAN 8-mers
ACTCGAAG,0.0187 % of ANNNNAAN 8-mers,0.0207 % of ANNNNAAN 8-mers,0.0168 % of ANNNNAAN 8-mers,0.0182 % of ANNNNAAN 8-mers
ACTGGAAG,0.021 % of ANNNNAAN 8-mers,0.027 % of ANNNNAAN 8-mers,0.0211 % of ANNNNAAN 8-mers,0.0314 % of ANNNNAAN 8-mers
ATGTGAAT,0.138 % of ANNNNAAN 8-mers,0.158 % of ANNNNAAN 8-mers,0.0921 % of ANNNNAAN 8-mers,0.134 % of ANNNNAAN 8-mers
AATATAAA,0.156 % of ANNNNAAN 8-mers,0.178 % of ANNNNAAN 8-mers,0.107 % of ANNNNAAN 8-mers,0.101 % of ANNNNAAN 8-mers
ACGAGAAA,0.0381 % of ANNNNAAN 8-mers,0.0437 % of ANNNNAAN 8-mers,0.0355 % of ANNNNAAN 8-mers,0.038 % of ANNNNAAN 8-mers
AGCCAAAC,0.0194 % of ANNNNAAN 8-mers,0.0196 % of ANNNNAAN 8-mers,0.0261 % of ANNNNAAN 8-mers,0.0182 % of ANNNNAAN 8-mers
ACGGCAAG,0.0206 % of ANNNNAAN 8-mers,0.027 % of ANNNNAAN 8-mers,0.0211 % of ANNNNAAN 8-mers,0.0239 % of ANNNNAAN 8-mers
AATCCAAC,0.0259 % of ANNNNAAN 8-mers,0.0288 % of ANNNNAAN 8-mers,0.016 % of ANNNNAAN 8-mers,0.0223 % of ANNNNAAN 8-mers
ACCCTAAT,0.037 % of ANNNNAAN 8-mers,0.0518 % of ANNNNAAN 8-mers,0.0273 % of ANNNNAAN 8-mers,0.0223 % of ANNNNAAN 8-mers
AGCCGAAT,0.0313 % of ANNNNAAN 8-mers,0.0368 % of ANNNNAAN 8-mers,0.0281 % of ANNNNAAN 8-mers,0.033 % of ANNNNAAN 8-mers
AATCCAAT,0.0507 % of ANNNNAAN 8-mers,0.0552 % of ANNNNAAN 8-mers,0.0605 % of ANNNNAAN 8-mers,0.0504 % of ANNNNAAN 8-mers
ACGAGAAT,0.0492 % of ANNNNAAN 8-mers,0.0547 % of ANNNNAAN 8-mers,0.0347 % of ANNNNAAN 8-mers,0.0553 % of ANNNNAAN 8-mers
ACTATAAT,0.0595 % of ANNNNAAN 8-mers,0.0748 % of ANNNNAAN 8-mers,0.0472 % of ANNNNAAN 8-mers,0.0388 % of ANNNNAAN 8-mers
ATGTCAAG,0.0378 % of ANNNNAAN 8-mers,0.0535 % of ANNNNAAN 8-mers,0.0406 % of ANNNNAAN 8-mers,0.052 % of ANNNNAAN 8-mers
